USP17 block – inhibitors of human USP17 deubiquitinase; inhibition, % at 50 µM; 47,000 compounds, 6.5% hits; Ubiquitin carboxyl-terminal hydrolase 17-like protein 5 (Homo sapiens), A8MUK1; purified USP17, Ub-rhodamine cleavage fluorescence, 3 h
USP30 inh – inhibitors of human USP30 deubiquitinase. purified USP30, Ub-rhodamine cleavage fluorescence. inhibition, % at 25 µM. 47,000 compounds, 5.3% hits. AID 1645860, 2021
Target sequence (Q70CQ3 whole entry, looked up): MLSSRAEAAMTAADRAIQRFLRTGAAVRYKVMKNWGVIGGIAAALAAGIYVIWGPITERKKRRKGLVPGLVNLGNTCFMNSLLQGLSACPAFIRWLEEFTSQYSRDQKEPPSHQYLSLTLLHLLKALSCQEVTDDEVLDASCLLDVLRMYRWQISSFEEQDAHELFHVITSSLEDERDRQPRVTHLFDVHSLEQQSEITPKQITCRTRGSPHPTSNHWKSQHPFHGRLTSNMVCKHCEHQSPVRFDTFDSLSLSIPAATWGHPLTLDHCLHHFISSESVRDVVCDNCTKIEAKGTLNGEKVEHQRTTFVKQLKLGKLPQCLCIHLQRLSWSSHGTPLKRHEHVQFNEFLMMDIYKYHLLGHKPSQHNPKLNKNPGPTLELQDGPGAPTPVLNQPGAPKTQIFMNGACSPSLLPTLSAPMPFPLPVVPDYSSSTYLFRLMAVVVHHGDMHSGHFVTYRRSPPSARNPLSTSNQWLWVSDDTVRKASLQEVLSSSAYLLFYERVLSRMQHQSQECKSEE
USP8 block – inhibitors of human USP8 deubiquitinase. Ubiquitin carboxyl-terminal hydrolase 8 (Homo sapiens), P40818. purified USP8, Ub-rhodamine cleavage fluorescence, 30 min. inhibition, % at 20 µM. 47,000 compounds, 4.2% hits. AID 1645853, 2021
Numbers stand for hits; i = inactive; nt = no result given. A selection: hits, their analogues and other compounds. The true share with any hit is near 12%. Cut-off read from the data, not from the text of the source: active = inhibition above about 30%; inactive = the rest.

SMILES | USP17 block | USP30 inh | USP8 block
CC(C)OCCCn1c(=O)c2ccccc2n2c(CCC(=O)NCCc3c[nH]c4ccccc34)nnc12 | 37.2 | i | i
COc1ccccc1CNc1ncnc2c1[nH]c1ccccc12 | i | i | i
Cc1ccc(OCCn2c(=N)n(C(C)C)c3ccccc32)cc1 | i | i | i
O=C(CSc1nnc(NC(=O)c2ccc([N+](=O)[O-])cc2)s1)Nc1ccc(Br)cc1 | i | 32.5 | i
CCN1C(=O)COc2cc(-c3noc(C(=O)NCc4ccccn4)n3)ccc21 | i | i | i
Cc1ccc(OC(=O)c2cn(-c3ccccc3)nc2-c2cccnc2)cc1 | 55.4 | 45.1 | i
O=C(c1cncnc1)N1CCCC(c2ncc(Cc3ccccc3F)o2)C1 (configuration not stated) | i | i | i
CCOc1ccccc1CNC(=O)CCc1nc2sc3c(c2c(=O)[nH]1)CCCC3 | i | i | i
CC(=O)N1Cc2ccccc2OC2(CCN(Cc3cnc(C(C)C)nc3)CC2)C1 | i | i | i
O=C(Nc1ccc2c(c1)OCO2)C1[C@@H]2C(=O)N(c3ccccc3)C(=O)[C@@H]2[C@H]2c3ccccc3C=CN12 (some centres not stated) | i | i | 49
Cc1ccc2[nH]c(=O)c(CN(CC3COCCO3)C(=O)Nc3ccccc3F)cc2c1 (configuration not stated) | i | 37.5 | i
Cn1c(NC(=O)C2CCCCC2)c(-c2ccccn2)c(=O)c2ccccc21 | i | nt | i
CCn1c(=O)n(CC(=O)Nc2ccc3c(c2)OCO3)c(=O)c2ccccc21 | i | i | i
COc1ccc(CNC(=O)C(C)Sc2nnnn2C)cc1 (configuration not stated) | i | i | i
O=C(CN1CCc2ccccc21)Nc1ccccc1F | i | i | i
Cn1ccc(CN2CCc3ccccc32)cc1=O | i | i | 51.4
O=C(OCC(=O)N1CCc2ccccc2C1)c1cccc(C(F)(F)F)c1 | i | i | i
O=C(CN1C(=O)CC(c2ccccc2)Sc2ccccc21)Nc1cccc(C(F)(F)F)c1 (configuration not stated) | i | i | i
CCOC(=O)c1cc(NC(=O)COc2ccccc2)ccc1N1CCOCC1 | i | i | i
CC(C)Sc1nc(N2CCCC2)c2c3c(sc2n1)COC(C)(C)C3 | i | i | i
Cc1cccc(CCNC(=O)c2ccc(CNS(=O)(=O)c3ccc(F)cc3)cc2)c1 | i | 34 | i
COc1ccccc1NC(=O)CSc1nc(C)nc2c1oc1ccccc12 | i | 35.2 | i
Cc1cccc(-c2nnn3c2nc(NCC2CCCO2)c2ccccc23)c1 (configuration not stated) | 58 | 66 | 67
CC(=O)O[C@@H](C/C=C(\C)C(=O)O)[C@@H](C)[C@H]1C[C@H](OC(C)=O)[C@@]2(C)C3=CC[C@H]4C(C)(C)[C@H](OC(C)=O)CC[C@]4(C)C3=CC[C@]12C | 100 | 101 | 92
Cc1cc(O)cc(Oc2cc(C)cc(O)c2)c1 | i | 30.3 | i
SMILES | USP17 block | USP30 inh | USP8 block
O=C(Cc1ccc(Cl)c(Cl)c1)Nc1ccccc1N1CCCCC1 | i | i | i
Cc1ccc(NC(=O)Cn2cnc3c(c(C)c(C)n3-c3ccccc3)c2=O)c(C)c1 | i | i | i
COCCn1c(C)cc(C(=O)COC(=O)c2ccc3c(c2)nc(C)n3-c2ccccc2)c1C | i | i | i
COCCCN1CCS(=O)(=O)c2c(Cl)c(F)nc(Oc3ccccc3F)c21 | 87.9 | i | 95.4
CC(C)c1ccc(NC(=O)C2C3C=CC4(O3)C2C(=O)N(CCc2ccc(Cl)cc2)C4C(=O)NC2CCCCC2)cc1 (configuration not stated) | i | i | 54
CC(=O)Nc1ccc(NC(=O)c2sccc2Oc2ccc([N+](=O)[O-])cc2)cc1 | i | i | i
Cc1cccc(Nc2nc(N3CCCCC3)nc(N3CCCCC3)n2)c1 | i | 30 | i
NC(=O)N1CCCCCC1C1CCN(c2ncccc2[N+](=O)[O-])CC1 (configuration not stated) | i | i | i
CCn1c(CN2CCc3ccccc3C2)nc2cc(S(=O)(=O)N(C)C)ccc21 | 34.3 | i | 79.0
COc1ccc(CNC(=O)[C@H](C)N2C(=O)N3CCc4c([nH]c5ccc(OC)cc45)[C@@]3(C)C2=O)cc1 | 50.2 | i | i
O=C(c1ccc[nH]1)N1C[C@H](OCC2CCOCC2)[C@H]2COC[C@H]21 | nt | i | i
COc1ccccc1NC(=O)CCc1nc(CSc2nc3ccccc3o2)no1 | i | i | i
Cc1ccc(NC(=O)Cc2nnc3cc(-c4nc(C)no4)ccn23)cc1 | i | 69 | 62
CNC(=O)c1cnn2c(C3CCCN(Cc4cccnc4)C3)ccnc12 (configuration not stated) | i | i | i
Cc1ccc(NC(=O)Cn2ncc3c(N4CCCC4)ncnc32)cc1 | i | i | i
O=C(Nc1ncc(-c2ccccc2)s1)c1cc(-c2ccccc2)nc2ccccc12 | i | i | i
Cc1cc(C)c(NC(=O)CSc2nnc(Cc3cccc4ccccc34)n2C)c(C)c1 | i | i | i
Cc1ccnc(SCc2cc(=O)c(OC(=O)c3c(F)cccc3Cl)co2)n1 | 39 | i | 31
CC(OC(=O)C(c1ccccc1)c1ccccc1)C(=O)Nc1ccc(N2CCOCC2)cc1 (configuration not stated) | i | i | i
COc1cccc(OC)c1C(=O)C1CC(=O)Nc2n[nH]c(C)c21 (configuration not stated) | i | i | i
COc1ccc(C(=O)/C=C\c2cn(-c3ccccc3)nc2-c2cccs2)cc1 | i | i | i
COc1ccc(OCC(=O)NC2CCCCCC2)cc1 | i | i | i
CC(C)CC[C@H]1O[C@@H](CC(=O)O)Cc2cc3c(c(O)c21)C(=O)c1sc(=O)n(C)c1C3=O | 78.0 | i | i
Cc1nc2scc(C)n2c(=O)c1NC(=O)Cc1cccc(F)c1 | i | i | i
CC(C)CCN1C[C@H]2CCN(C(=O)Cc3ccccc3)CC[C@H]2S1(=O)=O | i | i | i
SMILES | USP17 block | USP30 inh | USP8 block
CN1Cc2ccccc2CN2C[C@@H](NC(=O)C3CCOCC3)C[C@H]2C1 | i | i | i
COCCNC(=O)c1c[nH]c2ccc(S(=O)(=O)N(CCCN3CCOCC3)Cc3ccco3)cc2c1=O | i | i | i
O=C(CCCn1c(=O)c2ccccc2n(Cc2ccccc2)c1=O)NCc1ccco1 | i | i | i
O=C(c1cc(-c2cnc(-c3cccnc3)nc2)cn1CC1CC1)N1CCOCC1 | i | i | i
Cc1cc(-c2cnc(N3CCCC3)nc2C2CCN(Cc3cccnc3)CC2)on1 | i | nt | i
COc1ccc2c(c1)C(c1c(O)n(C)c(=O)n(C)c1=O)c1c(n(C)c(=O)n(C)c1=O)O2 (configuration not stated) | i | i | i
Cc1cc(C)n(-c2nc3c(c(=O)n2CC(=O)NCc2ccco2)CCCC3)n1 | i | i | i
COc1ccc(C)cc1NC(=O)Cn1ccc2ccn(C)c2c1=O | i | i | i
Cc1ccc(CSc2nnc(CNC(=O)c3ccc(F)cc3)n2-c2ccccc2)cc1 | i | i | i
O=C(c1ccccc1)N1CCc2nc(C(=O)N3CCCC3)sc2CC1 | i | i | i
CC(C)(C)c1cc(C(=O)N2CCOCC2c2ccn[nH]2)n[nH]1 (configuration not stated) | i | i | i
CC(C)CNC(=O)Cn1ncc2c(N3CCCCCC3)ncnc21 | i | i | i
COc1cc(NC(=O)CN2CCCc3ccccc32)cc(OC)c1OC | i | i | i
CCCOc1cccc(C(=O)Nc2ccc(-n3cnnn3)cc2)c1 | 51 | 83 | 48
Cc1cc(C)c(C(=O)CSc2nnc(-c3ccccc3)o2)cc1C | i | i | 56

Bioassay records from PubChem.
